We go through 40 compounds from PubChem BioAssay (NCATS).

Records with an inconclusive call do not appear. The source made the active and inactive calls. Calls come from the whole dose curve; as a rule, active = well fitted inhibition curve with a large enough effect; inconclusive = small, poorly fitted or top-dose-only effect; inactive = flat fitted curve, though single readings scatter. Where a SMILES comes first, the peptide text is derived from it. [ ]: non-standard residue; d: D form. 2Abz = Nc1ccccc1C(=O)O
% is set by controls: 0 for no effect and ±100 for the full control effect; potency is the fitted concentration of half-maximal effect.

The nature of this experiment: P-glycoprotein substrates identified in KB-8-5-11 adenocarcinoma cell line, qHTS therapeutic library screen (AID 1346987). Note: nearly all actives have a fitted effect of over 65% in size. The note with it: KB-8-5-11 (P-gp overexpressing) viability, CellTiter-Glo, 72 h; series mostly up to 44.5 µM; activity change, negative = cytotoxicity: at the top concentration. The source says: The ATP-binding cassette transporters P-glycoprotein (P-gp) is known to limit brain penetration of many chemotherapy drugs. […] As such, we developed a high-throughput screen (HTS) to identify substrates of P-gp from a series of chemical libraries including the National Center for Advancing Translational Sciences Pharmaceutical Collection NPC, 2,816 compounds), testing a total of 10,804 compounds, most of which have known mechanisms of action. We used the CellTiter-Glo viability assay to test library compounds against the parental KB-3-1 human cervical adenocarcinoma cell line and the colchicine-selected sub-line KB-8-5-11 that over-expresses P-gp. KB-8-5-11 cells were also tested in the presence of a P-gp inhibitor (tariquidar) to assess reversability of transporter-mediated resistance. Of the tested compounds, a total of 90 P-gp substrates were identified including 55 newly identified P-gp substrates. Substrates were confirmed using an orthogonal killing assay against HEK-293 cells transfected with P-gp. As exemplars, we confirmed that […] (cyclin-dependent kinase inhibitor); AT9283, (Janus kinase 2/3 inhibitor); ispinesib (kinesin spindle protein inhibitor); gedatolisib (PKI-587, phosphoinositide 3-kinase/mammalian target of rampamycin inhibitor); GSK-690693 (AKT inhibitor); and KW-2478 (heat shock protein 90 inhibitor) were substrates , and direct ATPase stimulation was assessed. ABCG2 was also found to confer high levels of resistance to AT9283, GSK-690693 and gedatolisib, while ispinesib, AT7519 and KW-2478 were weaker substrates.
The HeLa derivative cell line, KB-3-1, and its colchicine-selected, P-gp-overexpressing subline, KB-8-5-11 were maintained in DMEM with 10% FCS and Pen/Strep with glutamine at 37 degree C in 5% CO2. For KB-8-5-11 cells, colchicine was added to the medium at a concentration of 100 ng/mL. HEK-293 cells transfected with empty vector (pcDNA) or vector containing human ABCB1 (MDR-19) or ABCG2 (R-5) have been described previously (Robey, Lin, Qiu, Chan & Bates, 2011) and were maintained in EMEM supplemented with 10% FCS, Pen/Strep and glutamine with 2 mg/ml G418 to select for the expression of the transporter. Cultures were confirmed to be free of mycoplasma infection using the MycoAlert Mycoplasma Detection Kit (Lonza, Walkersville, MD). For the screen, assay medium was identical to culture medium except for KB-8-5-11 where colchicine was excluded from the medium.
All cell lines were plated into 1536-well plates at 500 cells/well in 5 uL media. Compounds were then pinned in dose-response using a 1536-head pin tool (Kalypsis, San Diego, CA) and plates were incubated at 37 degree C in 5% CO2 for an additional 72 h. CellTiter-Glo reagent (Promega) was dispensed into the wells, incubated for 5 min and luminescence was read on a ViewLux instrument (Perkin-Elmer). Cytotoxic compounds were defined as those that yielded a curve class of -1.1, -1.2, -2.1, -2.2, -2.3, or -2.4, a maximum response of >50% and an AC50 of < 10 uM. Cherry-picked hits from screening analysis were tested with both the KB pair of cell lines, and the pcDNA (empty vector control) and MDR-19 (P-gp overexpressing) pair were tested, in the absence and presence of tariquidar.
As to `Nc1ncnc2c1ncn2[C@H]1CCCO1`, the result was inactive.
Still for that read-out and setting: in the case of `C[C@@H]1C(=O)O[C@H]2[C@H]1CC[C@@]1(C)C(=O)C=C[C@](C)(O)[C@H]21` it was “inactive”.
For the compound `NC(=O)c1ccc(OCC2NC(=O)C3CCCN3C2=O)cc1` (stereo not given), the outcome was inactive.
Regarding `CCCC1=CC2=C(CO1)C(=O)C(C)(OC(=O)c1c(C)cc(OC)cc1O)C(O)C2` (stereo not given), the “activity change, negative = cytotoxicity” value is -1.99% [at 17.3 µM] (inactive).
As to `C[C@]12O[C@H](C[C@]1(O)CO)n1c3ccccc3c3c4c(c5c6ccccc6n2c5c31)CNC4=O`, the Potency was 4610 nM (active).
Turning to `CC1(C)CC[C@]2(C(=O)O)CC[C@]3(C)C(=CCC4[C@@]5(C)CC[C@H](O[C@@H]6O[C@H](C(=O)O)[C@@H](O)[C@H](O)[C@H]6O)C(C)(CO)C5CC[C@]43C)C2C1` (stereo not given in full), the “activity change, negative = cytotoxicity” value is 4.04% [at 17.3 µM] (inactive).
Consider `CCC[C@@H]1C[C@@H](C(=O)N[C@@H]([C@H]2O[C@H](SC)[C@H](O)[C@@H](O)[C@@H]2O)[C@@H](C)O)N(C)C1`, for which the result was inactive.
Turning to `CC1=C2C3OC(=O)C(C)C3(O)CCC2(C)CCC1=O` (stereo not given), the “activity change, negative = cytotoxicity” value was 0.656% (inactive).
For the compound `COC(=O)[C@@]1(O)C=CC[C@@H]2[C@@]3(C)C[C@@H](c4ccoc4)OC(=O)[C@H]3CC[C@]21C`, the result was inactive.
For the compound `CCC(C)/C=C(C)/C=C/C1=CC2=C(Cl)C(=O)C(C)(OC(C)=O)C(=O)C2=CN1CCCC(=O)O` (stereo not given), the “outcome” value is “inactive [at 17.3 µM]”.
With `O=C1C(=O)c2ncccc2-c2cccnc21`, the Potency is 1160 nM (active).
For the compound `COc1cc(C2Oc3c(OC)cc(CCCO[C@@H]4O[C@H](CO)[C@@H](O)[C@H](O)[C@H]4O)cc3C2CO)ccc1O` (stereo not given in full), the “activity change, negative = cytotoxicity” value is 0.807% [at 17.3 µM] (inactive).
Turning to `CC1(C)C(=O)N2c3ccccc3[C@]3(CC(n4cnc5ccccc5c4=O)C(=O)O3)[C@H]2N1O` (stereo not given in full), the “outcome” value was “inactive [at 17.3 µM]”.
The same measure, in the same setting: in the case of `C=C1C[C@@]23CC[C@@H]4[C@](C)(C(=O)O)CCC[C@@]4(C)C2=CC[C@H]1C3` it was “inactive”; in that of `C[C@@H]1O[C@@H](O[C@H]2[C@H](OC(=O)C34CCC(C)(C)CC3C3=CCC5C6(C)CC(O)C(O[C@@H]7O[C@H](CO)[C@@H](O)[C@H](O)[C@H]7O)C(C)(C(=O)O)C6CCC5(C)C3(CO)CC4)O[C@H](C)[C@H](O)[C@@H]2O)[C@H](O)[C@H](O)[C@H]1O[C@@H]1OC[C@@H](O)[C@H](O)[C@H]1O` (stereo not given in full), “inactive [at 9.29 µM]”.
With `NCc1c[nH]c(=S)n1C1CCc2c(F)cc(F)cc2C1` (stereo not given), the “activity change, negative = cytotoxicity” value was 1.95% (inactive).
On to `COC(=O)[C@H](OC(C)=O)[C@H]1C(C)(C)C(=O)[C@H]2CC3=C4CC(=O)O[C@@H](c5ccoc5)[C@]4(C)CCC3[C@@]1(C)C2=O` (stereo not given in full), for which the “activity change, negative = cytotoxicity” value was 4.12% [at 17.3 µM] (inactive).
Consider `COc1cc(C2c3cc(O)c(OC)cc3CC(CO)C2CO)ccc1O` (stereo not given), for which the “activity change, negative = cytotoxicity” value is -3.72% (inactive).
The same measure, in the same setting: for `CC(C)(O)c1ccc2c(c1)C(=O)CC1[C@](C)(CO)CCC[C@]21C` (stereo not given in full) the value was 3.32% (inactive).
In the case of `O=C(C1CC1)N1CC[C@@H](Cc2n[nH]c(=O)n2-c2ccc(-c3ccc4occc4c3)cc2)C1`, the “outcome” value was “inactive [at 17.3 µM]”.
Turning to `Cc1c(N2C(=O)c3ccc(C(=O)O)cc3C2=O)c(=O)n(-c2ccccc2)n1C`, the compound was classed as inactive.
Still for that read-out and setting: for `C[C@H]1CN(C[C@H](Cc2ccccc2)C(=O)NCC(=O)O)CC[C@@]1(C)c1cccc(O)c1` the value was “inactive”.
With `COc1ccc(/C=C/C(=O)O[C@@H]2[C@@H](OC(C)=O)[C@@H](OC(C)=O)[C@H](O[C@H]3[C@@H]4C=CO[C@@H](O[C@@H]5O[C@H](CO)[C@@H](O)[C@H](O)[C@H]5O)[C@@H]4[C@@]4(CO)O[C@@H]34)O[C@H]2C)cc1O`, the “outcome” value was “inactive [at 17.3 µM]”.
In the case of `CC1(C)CC2C(O)C3=C(CC(C)(O)C2C1)C(=O)OC3O` (stereo not given), the “activity change, negative = cytotoxicity” value was 0.194% (inactive).
In the case of `C[C@@H]1O[C@@H](OC[C@H]2O[C@@H](OCCc3ccccc3)[C@H](O)[C@@H](O)[C@@H]2O)[C@H](O)[C@H](O)[C@H]1O`, the “outcome” value was “inactive [at 17.3 µM]”.
Regarding `C[C@@H](O)[C@H](N)C(=O)N1CCC[C@H]1C(=O)N1CCC[C@H]1C(=O)N[C@H](C(N)=O)[C@@H](C)O` (H-TPPT-NH2), the outcome was “inactive [at 9.29 µM]”.
Take `CON(C)C(=O)N1N=C(c2cc(F)ccc2F)S[C@@]1(CCCN)c1ccccc1`: the Potency is 164 nM (active).
As for `C[C@]12CCC[C@](C)(C(=O)O)C1CCC13C=C(CO)C(CCC12)C3` (stereo not given in full), the “activity change, negative = cytotoxicity” value is 2.32% (inactive).
With `CC(=O)OC(CSC1CCC(=O)OC(C)CCC(=O)C1)C(=O)O` (stereo not given), the “activity change, negative = cytotoxicity” value was 9.54% (inactive).
On to `CCC(C)C1NC(=O)C2CCCN2C(=O)C(C(C)C)NC(=O)c2ccccc2NC(=O)C(Cc2ccc(O)cc2)NC(=O)C(C)NC(=O)C(C(C)O)NC1=O` (stereo not given) (cyclo([2Abz]VPITAY); configuration not given here), for which the “outcome” value was “inactive [at 17.3 µM]”.
With `COC1CC(OC2CCC3(C)C(=CCC4C3CCC3(C)C(C(C)O)CCC43O)C2)OC(C)C1OC1OC(C)C(OC2OC(COC3OC(COC4OC(CO)C(O)C(O)C4O)C(O)C(O)C3O)C(O)C(O)C2O)C(OC)C1O` (stereo not given), the activity change, negative = cytotoxicity is 4.62% [at 9.29 µM] (inactive).
Regarding `O=C(/C=C/c1ccc(O)cc1)OC[C@H]1O[C@@H](OC(=O)/C=C/c2ccccc2)[C@H](O)[C@@H](O)[C@@H]1O`, the “activity change, negative = cytotoxicity” value was 2.77% [at 17.3 µM] (inactive).
As for `CC(O)C(O)/C=C/C=C/C(=O)O[C@@H]1C=C2COC(=O)[C@]2(O)[C@@]2(C)CCCC(C)(C)C12` (stereo not given in full), the “activity change, negative = cytotoxicity” value is 2.92% [at 17.3 µM] (inactive).
Consider `CC1=CC(=O)C[C@H]2[C@@H]1CC[C@@H](C)[C@]21CO[C@H](c2ccoc2)C1=O`, for which the “activity change, negative = cytotoxicity” value was -5.74% (inactive).
As for `CC1(C)O[C@@]2(C)CC[C@@H]1C[C@@H]2OC1OC(CO)C(O)C(O)C1O` (stereo not given in full), the “activity change, negative = cytotoxicity” value was 5.01% (inactive).
Regarding `CC(CO[C@@H]1O[C@H](COC(=O)/C=C/c2ccc(O)c(O)c2)[C@@H](O)[C@H](O)[C@H]1O)C1(O)COC(=O)C1` (stereo not given in full), the “activity change, negative = cytotoxicity” value was -5.06% [at 17.3 µM] (inactive).
As to `C=C(C)C(C)C1OC23CC4(CO2)C(CCC2C5(C)CCC(OC6OCC(O)C(OC7OC(CO)C(O)C(OC8OCC(O)C(O)C8O)C7O)C6OC6OC(CO)C(O)C6O)C(C)(C)C5CCC24C)C3C(C)(O)C1OC(C)=O` (stereo not given), the activity change, negative = cytotoxicity was 3.91% [at 9.29 µM] (inactive).
Turning to `C=C1C2(CCC(=O)OC2(C)C)CC(OC(=O)/C(C)=C/C)C2(C)C13OC14C(=O)OC(C)(C(=O)C12C(=O)OC4C)C3OC(C)=O` (stereo not given), the “outcome” value is “inactive [at 17.3 µM]”.
For the compound `CC(C)(O)/C=C1/C(=O)C(C)(C)C(=O)C(C)(C)C1(O)O[C@@H]1O[C@H](COC(=O)c2cc(O)c(O)c(O)c2)[C@@H](O)[C@H](O)[C@H]1O` (stereo not given in full), the “activity change, negative = cytotoxicity” value is 8.43% [at 17.3 µM] (inactive).
On to `C=C1C(OC(C)=O)C(=O)C2C(C)(C)C(OC(C)=O)CCC2(C)C1CC(OC(C)=O)/C(C)=C/COC(C)=O` (stereo not given), for which the “activity change, negative = cytotoxicity” value was 0.406% [at 17.3 µM] (inactive).
